# Assay results reported in PubChem BioAssay (Tox21).
# “And” between values parts separate entries of the source, which are not always exact repeats. Equal entries are not always repeated. Records with an inconclusive call do not appear. Entries that show only a call come without a potency. Some structures have more than one record in an assay (separate samples or runs), and their calls can disagree. The source made the active and inactive calls. Unless noted, calls follow the shape of the dose curve; as a rule, active = well fitted curve in the direction sought with a large enough effect in the repeat runs; inconclusive = weak or mixed curves; inactive = no such curve, though single readings can be large; an effect the other way counts as inactive or inconclusive.
# Key:
# [1] = qHTS assay to identify small molecule antagonists of the glucocorticoid receptor (GR) signaling pathway - cell viability counter screen (AID 720693); also: nearly all actives have a fitted effect of over 55% in size; also: potency is read from the fitted curve at half-maximal effect
# [2] = qHTS assay for identifying genotoxic compounds that show differential cytotoxicity against isogenic chicken DT40 cell lines with known DNA damage response pathways - wild type cell line (AID 743012); also: nearly all actives have a fitted effect of over 60% in size; also: potency is read from the fitted curve at half-maximal effect
# Procedure, shortened: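 Quantitative HTS on parental DT40 cells: 40 h compound treatment at 37 C/5% CO2, with viability then determined by CellTiter-Glo luminescence. Values serve as the DNA repair-proficient reference for differential cytotoxicity.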
# [3] = qHTS assay for identifying genotoxic compounds that show differential cytotoxicity against isogenic chicken DT40 cell lines with known DNA damage response pathways - Rev3 mutant cell line (AID 743014); also: nearly all actives have a fitted effect of over 55% in size; also: potency is read from the fitted curve at half-maximal effect
# [4] = qHTS assay for identifying genotoxic compounds that show differential cytotoxicity against isogenic chicken DT40 cell lines with known DNA damage response pathways - Rad54/Ku70 mutant cell line (AID 743015); also: nearly all actives have a fitted effect of over 60% in size; also: potency is read from the fitted curve at half-maximal effect
# [5] = qHTS assay to identify small molecule antagonists of the androgen receptor (AR) signaling pathway - cell viability counter screen (AID 743033; also: nearly all actives have a fitted effect of over 45% in size; also: potency is read from the fitted curve at half-maximal effect)
# [6] = qHTS assay to identify small molecule antagonists of the androgen receptor (AR) signaling pathway using the MDA cell line - cell viability counter screen (AID 743041; also: nearly all actives have a fitted effect of over 45% in size; also: potency is read from the fitted curve at half-maximal effect)
# Procedure, shortened: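 Cells were plated at 3,000 per well and left 5 h. Compounds in DMSO were then pinned in, followed by R1881. After 16 h at 37C, CellTiter-Fluor fluorescence gave viability.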
# [7] = target: Androgen receptor (Homo sapiens) (UniProt P10275); experiment: qHTS assay to identify small molecule antagonists of the androgen receptor (AR) signaling pathway (AID 743035; active = well fitted inhibition curve with a large enough effect in the signal ratio in the repeat runs, not every such curve was filed as active; the % refers to the signal ratio)
# Sequence of Androgen receptor (Homo sapiens) (P10275 whole entry, looked up): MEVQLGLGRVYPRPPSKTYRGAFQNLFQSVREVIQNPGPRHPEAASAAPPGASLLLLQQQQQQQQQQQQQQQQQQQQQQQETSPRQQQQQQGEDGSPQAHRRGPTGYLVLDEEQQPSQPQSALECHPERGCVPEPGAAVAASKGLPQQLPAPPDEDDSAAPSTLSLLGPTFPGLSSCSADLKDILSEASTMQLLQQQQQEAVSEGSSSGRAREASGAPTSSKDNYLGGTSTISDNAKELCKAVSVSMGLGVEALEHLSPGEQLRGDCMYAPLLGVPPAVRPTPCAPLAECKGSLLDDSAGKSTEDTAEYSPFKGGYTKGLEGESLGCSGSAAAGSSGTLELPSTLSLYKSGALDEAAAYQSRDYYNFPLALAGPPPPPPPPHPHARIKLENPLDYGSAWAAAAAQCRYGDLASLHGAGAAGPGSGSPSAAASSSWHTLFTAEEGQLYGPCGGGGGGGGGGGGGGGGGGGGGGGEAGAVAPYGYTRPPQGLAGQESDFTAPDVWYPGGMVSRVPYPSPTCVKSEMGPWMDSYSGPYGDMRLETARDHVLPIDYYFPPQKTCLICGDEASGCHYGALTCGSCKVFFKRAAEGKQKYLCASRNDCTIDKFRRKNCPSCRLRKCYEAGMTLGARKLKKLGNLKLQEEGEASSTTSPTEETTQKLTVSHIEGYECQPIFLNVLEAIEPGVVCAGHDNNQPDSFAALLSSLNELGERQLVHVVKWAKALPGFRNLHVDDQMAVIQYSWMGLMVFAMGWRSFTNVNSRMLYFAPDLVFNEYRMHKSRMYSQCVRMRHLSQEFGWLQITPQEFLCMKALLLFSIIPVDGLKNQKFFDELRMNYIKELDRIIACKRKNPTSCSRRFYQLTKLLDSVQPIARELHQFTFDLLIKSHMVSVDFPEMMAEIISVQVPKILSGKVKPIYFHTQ
# Procedure, shortened: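 Cell line: GeneBLAzer AR-UAS-bla GripTite (HEK293). Stimulus: R1881 added after compound. Exposure: 16 h, 37C, 5% CO2. Readout: LiveBLAzer B/G FRET fluorescence after 2 h at room temperature.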
# [8] = target: Androgen receptor (Homo sapiens) (UniProt P10275); experiment: qHTS assay to identify small molecule agonists of the androgen receptor (AR) signaling pathway (AID 743036; active = well fitted activation curve with a large enough effect in the signal ratio in the repeat runs, with a control signal flat, not every such curve was filed as active; the % refers to the signal ratio)
# Procedure, shortened: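 Activation was read as beta-lactamase FRET signal from LiveBLAzer B/G substrate, added for 2 h at room temperature. Before that, GeneBLAzer AR-UAS-bla GripTite (HEK293) cells had 16 h compound exposure at 37C.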
# [9] = target: Androgen receptor (Homo sapiens) (UniProt P10275); experiment: qHTS assay to identify small molecule agonists of the androgen receptor (AR) signaling pathway using the MDA cell line (AID 743040; also: nearly all actives have a fitted effect of over 20% in size); details: MDA-kb2 AR-luc cells, MMTV luciferase, 16 h; activity change: at 70.3 µM (top of the series), stronger effect = higher value
# Procedure, shortened: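 Cells plated, 5 h at 37C/0% CO2; compound or DMSO pinned; 16 h at 37C; ONE-Glo added; luminescence measured after 30 min at room temperature. Reporter line: MDA-kb2 with MMTV-luciferase responsive to AR and GR.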
# [10] = target: Androgen receptor (Homo sapiens) (UniProt P10275); experiment: qHTS assay to identify small molecule antagonists of the androgen receptor (AR) signaling pathway using the MDA cell line (AID 743042; also: nearly all actives have a fitted effect of over 55% in size)
# Procedure, shortened: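 Antagonist mode: compounds plus R1881 agonist added to MDA-kb2 AR-luc cells, incubated 16 h at 37C. Luciferase reporter luminescence quantified, with multiplexed CellTiter-Fluor readout for cell viability.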
SMILES,Potency [1],Potency [2],Potency [3],Potency [4],Potency [5],Potency [6],Potency [7],Potency [8],Potency [9],Potency [10]
CC(C)[C@@H](C(=O)O[C@@H](C#N)c1cccc(Oc2ccccc2)c1)c1ccc(Cl)cc1,inactive,inactive,inactive and 54.5 µM (active),30.6 µM (active),inactive,inactive,–,–,–,–
C1CS1,inactive,inactive,inactive,inactive,inactive,inactive,–,–,–,–
CN1C[C@H](C(=O)N[C@]2(C)O[C@@]3(O)[C@@H]4CCCN4C(=O)[C@H](Cc4ccccc4)N3C2=O)C=C2c3cccc4[nH]cc(c34)C[C@H]21,inactive,21.1 µM (active) and 48.8 µM (active) and 22.6 µM (active),23.7 µM (active) and 27.4 µM (active) and 18 µM (active),9.44 µM (active) and 13.7 µM (active) and 10.1 µM (active),inactive,inactive,–,–,–,–
CC(Oc1cccc(Cl)c1)C(=O)O (configuration not stated),inactive,inactive,inactive,inactive,inactive,inactive,–,–,–,–
C=CCN1C[C@H](C)N([C@H](c2ccc(C(=O)N(CC)CC)cc2)c2cccc(OC)c2)C[C@H]1C,inactive,8.41 µM (active),13.3 µM (active),18.8 µM (active),inactive,inactive,–,–,–,–
CC(C)(C)OOC(C)(C)CCC(C)(C)OOC(C)(C)C,inactive,inactive,68.6 µM (active),inactive,inactive,inactive,–,–,–,–
CCOC(=O)NC(O)C(Cl)(Cl)Cl (configuration not stated),inactive,inactive,inactive,inactive,inactive,inactive,–,–,–,–
O=C(O)c1cc(I)cc(I)c1I,inactive,inactive,inactive,inactive,inactive,inactive,–,–,–,–
CCOC(=O)c1cncn1C(C)c1ccccc1 (configuration not stated),inactive,inactive,inactive,inactive,inactive,inactive,–,–,–,–
C[N+](C)(C)CCOC(=O)C(O)(c1ccccc1)c1ccccc1,inactive,inactive,inactive,inactive,inactive,inactive,–,–,–,–
CCCC[P+](CC)(CCCC)CCCC (tested in a mixture with another compound),inactive,27.5 µM (active),17.4 µM (active),12.3 µM (active),inactive,inactive,–,–,–,–
CCC[N+](CCC)(CCC)CCC,inactive,inactive,inactive,inactive,inactive,inactive,–,–,–,–
CCCN(CCC)c1c([N+](=O)[O-])cc(C(C)C)cc1[N+](=O)[O-],inactive,inactive and 61.1 µM (active),inactive,inactive and 54.5 µM (active),inactive,inactive,–,–,–,–
CC(C)(C#N)C(C)(C)C#N,inactive,inactive,inactive,inactive,inactive,inactive,–,–,–,–
CC(Oc1cc(Cl)c(Cl)cc1Cl)C(=O)O (configuration not stated),inactive,inactive,inactive,inactive,inactive,inactive,–,–,–,–
CCCC1CCCCN1 (configuration not stated),inactive,inactive,inactive,inactive,–,inactive,–,–,–,–

SMILES,Potency [1],Potency [2],Potency [3],Potency [4],Potency [5],Potency [6],Potency [7],Potency [8],Potency [9],Potency [10]
CON(C)C(=O)Nc1ccc(Cl)cc1,inactive,inactive,inactive,inactive,inactive,inactive,–,–,–,–
C=CCOCC1CO1 (configuration not stated),inactive,inactive,inactive,inactive,inactive,inactive,–,–,–,–
O=C1c2ccccc2C(=O)N1SC(Cl)(Cl)Cl,17.1 µM (active) and 13.8 µM (active),603 nM (active) and 154 nM (active),67.6 nM (active) and 109 nM (active),–,2.71 µM (active) and 3.09 µM (active),21.7 µM (active),–,–,–,–
CC(C)c1ccc(NC(=O)N(C)C)cc1,inactive,inactive,68.5 µM (active),–,inactive,inactive,–,–,–,–
NC(=O)CF,inactive,inactive,inactive,–,inactive,inactive,–,–,–,–
O=C(O)C(Cl)(Cl)Br,inactive,inactive,inactive,–,inactive,inactive,–,–,–,–
Cc1ccccc1,inactive,inactive,inactive,–,inactive,inactive,–,–,–,–
O=C=NC1CCCCC1,inactive,inactive,inactive,–,inactive,–,–,–,–,–
N#CC1(N=NC2(C#N)CCCCC2)CCCCC1,inactive,inactive,inactive,–,inactive,inactive,–,–,–,–
C=C(Cl)Cl,inactive,inactive,inactive,–,inactive,–,inactive,inactive,inactive,inactive
OCCCl,inactive,inactive,inactive,–,inactive,inactive,–,–,–,–
c1ccc2c(c1)sc1ccccc12,inactive,inactive,–,inactive,inactive,–,–,–,–,–
Cc1nnc(-c2ccccc2)c(=O)n1N,inactive,inactive,inactive,–,inactive,inactive,–,–,–,–
OC[P+](CO)(CO)CO,inactive,inactive,–,inactive,inactive,–,–,–,–,–
COc1ccccc1N1CCNCC1,inactive,inactive,inactive,–,inactive,inactive,–,–,–,–
